Reference: PubChem BioAssay (NCI)
About 83,000 compounds went through this panel and 20% of them were active in at least one assay; those are over-represented in the sample as a whole.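 Note: values are percent growth. 100 is the growth of untreated cells, values between 100 and 0 indicate rising inhibition; between -100 and 0 indicates cell death.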 Calls of active or inactive are those of the source. How the source made its calls: active means growth percent below 10; inactive means the rest.

tested on: SK-MEL-28 melanoma; assay: NCI-60 one-dose screen, 48 h (100 = growth as untreated, 0 = no growth, -100 = all killed); conditions: 10 µM unless noted

Structure (SMILES) | growth
COc1ccc2c(c1)c(-c1noc(-c3cn(C)c4ncc(F)cc34)n1)cn2C | 91.3% (inactive)
O=C(N/N=C\c1cc(Cl)ccc1O)N/N=C/c1cc(Cl)ccc1O | 80.4% (inactive)
O=C(O)c1ccccc1C(F)(F)F | 121% (inactive)
CS(=O)(=O)c1cccnn1 | 117% (inactive)
O=C(Nc1ccc(Oc2ccc(F)cc2)c(Cl)c1)c1cccnn1 | 90.9% (inactive)
CCC(Br)(CC)C(=O)c1ccc(OCC(=O)O)c(Cl)c1Cl | 111% (inactive)
NC(=O)c1cccc(-c2ccc(S(=O)(=O)Nc3ccc4c(c3)N(C(=O)C3CC3)CCC4)cc2)c1 | 51.7% (inactive)
C#CCC(C(=O)OCC)C(=O)OCC | 109% (inactive)
O=[N+]([O-])c1cc(CCl)ccc1OCCBr | 110% (inactive)
O=C(O)c1cn(C2CC2)c2cc(N3CCN(Cc4cc(Cl)ccc4O)CC3)c(F)cc2c1=O | 71.7% (inactive)
Cc1ccc(C2=C/C(=C/c3ccc(Br)cc3)C(=O)N2CCc2ccc(S(N)(=O)=O)cc2)cc1 | 104% (inactive)
COc1ccc(C(=O)/C=C/c2ccccn2)c(O)c1 | 90.7% (inactive)
Cc1cc(C)c(S(=O)(=O)/N=c2/n(-c3ccccc3)nc3n2CCN3C2=NCCN2)c(C)c1 | 82.3% (inactive)
Cc1ccc(S(=O)(=O)n2cc(C(=O)C(=O)N3CCCCC3)c3ccccc32)cc1 | 172% (inactive)
COc1cc(C)cc2oc3oc(=N)c(C(=O)c4ccccc4)cc3c(=O)c12 | 98% (inactive)
COc1ccc(OC)c([N+](=O)[O-])c1C(=O)CNC(C)=O | 114% (inactive)
